Compound activity (PubChem)
The list is not random: actives were taken first. Their share in the collection is about 5.6%.
H9c2 protect – myocardial damage modulation in H9c2 cells; H9c2 cardiomyocytes, H2O2 injury protection, ATPLite, 2 h; protection from H2O2 cell death, % at 20 µM; hit rate 0.63% among 360,000; AID 588492;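 active means compounds giving at least 50% protection of heart cells from peroxide-induced death in the single-dose screen, raw or plate-pattern-corrected value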;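 further: 0% = DMSO wells with peroxide and 100% = DMSO wells without peroxide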
PfM18AAP inh-1 – blocks P. falciparum M18 aspartyl aminopeptidase. recombinant PfM18AAP, H-Glu-NHMec fluorogenic cleavage. inhibition, % at 7.35 µM. hit rate 1.2% among 290,000;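 active means inhibition above the campaign mean inhibition over all tested compounds plus 3 SD, cut at about 28% in these data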;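 further: 0% = plate median of test compound wells and 100% = 2 mM ZnCl2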
ALR H2O2 inh – inhibitors of human sulfhydryl oxidase ALR; P55789; purified ALR, DTT oxidation, H2O2 HRP-luminol luminescence; inhibition, % (no concentration beside the values); hit rate 3.8% among 290,000; AID 485317;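 active means mean replicate inhibition above about 79%, with every replicate also reaching it, limit read from the data; inconclusive means only one of the two criteria met; inactive means mean below limit and not every replicate reaching it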
PHOSPHO1 inh – blocks human PHOSPHO1 phosphatase activity; Q8TCT1; recombinant PHOSPHO1, absorbance phosphatase assay; inhibition, % at 13.3 µM; hit rate 1.1% among 290,000; AID 1565; in the data active means inhibition above about 60%
PfG6PD inh – PfG6PD (Plasmodium falciparum) enzyme inhibition; PfGluPho enzyme, NADPH resazurin-diaphorase fluorescence; inhibition, % at 20 µM; hit rate 0.78% among 350,000;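 active means inhibition reaching at least a set limit at 20 µM in the primary screen, cut at about 59% in these data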;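 further: 0% = DMSO wells with substrate and 100% = DMSO wells lacking glucose-6-phosphate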
PfM18AAP inh-2 – PfM18AAP inhibition, confirmation; shares compounds with PfM18AAP inh-1; recombinant PfM18AAP, H-Glu-NHMec fluorogenic cleavage; inhibition, % at 7.35 µM; hit rate 28% among 2,400; AID 2170;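 active means mean inhibition over replicate wells above the hit cutoff set for the earlier primary screen, cut at about 29% in these data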;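 further: 0% = median of test compound wells and 100% = 2 mM ZnCl2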
CTSL1 counter – Cathepsin L (human) inhibition, confirmation; AID 2178; inhibition, % at 5.96 µM; shares compounds with PfM18AAP inh-1; 2,400 tested, under 10 active; purified cathepsin L1, Z-Leu-Arg-MCA fluorescence;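 active means average inhibition across replicates above the hit cutoff set in the earlier primary screen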;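 further: 0% = median of test compound wells and 100% = Z-Phe-Ala-diazomethylketone 1 µM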
Target sequence (P07711 whole entry, looked up): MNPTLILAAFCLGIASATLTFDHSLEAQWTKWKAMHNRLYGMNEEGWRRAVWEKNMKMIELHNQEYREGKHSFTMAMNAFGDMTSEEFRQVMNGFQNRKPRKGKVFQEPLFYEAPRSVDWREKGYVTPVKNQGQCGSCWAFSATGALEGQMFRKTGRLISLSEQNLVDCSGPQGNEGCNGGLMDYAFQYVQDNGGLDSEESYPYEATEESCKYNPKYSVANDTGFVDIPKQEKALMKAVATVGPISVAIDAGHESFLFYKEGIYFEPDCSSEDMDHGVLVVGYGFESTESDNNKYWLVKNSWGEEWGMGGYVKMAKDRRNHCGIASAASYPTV
The depositor's hits bear a star; ? = inconclusive; nt = no result given.

SMILES	H9c2 protect	PfM18AAP inh-1	ALR H2O2 inh	PHOSPHO1 inh	PfG6PD inh	PfM18AAP inh-2	CTSL1 counter
N#C[C@H](O[C@@H]1O[C@H](CO[C@@H]2O[C@H](CO)[C@@H](O)[C@H](O)[C@H]2O)[C@@H](O)[C@H](O)[C@H]1O)c1ccccc1	3.3	nt	-17.8	nt	-11.9	nt	nt
CC1OC(OC2C=C3CCC4C(CCC5(C)C(c6ccc(=O)oc6)CCC45O)C3(C)CC2)C(O)C(OC2OC(CO)C(O)C(O)C2O)C1O (configuration not stated)	12.3	nt	nt	nt	-3.5	nt	nt
c1ccc2[nH]c(CCN3CCCCC3)nc2c1	18.7	nt	nt	nt	2.2	nt	nt
O=c1[nH]c(=O)n(-c2ccc(F)cc2)c(O)c1/C=C1\C=Nc2ccccc21	0.5	32.0*	1.0	nt	-17.9	29.4*	-5.0
O=c1c2ccccc2nc(/C=C/c2ccc(O)c(O)c2)n1-c1ccccc1	56.3*	63.2*	-10.1	23.5	23.1	41.3*	-0.1
O=c1[nH]c2ccccc2n1C1CCN(C(CCc2ccccc2)c2nnnn2C2CCCC2)CC1 (configuration not stated)	20.8	nt	nt	nt	nt	nt	nt
CCOC(=O)CNC(=O)N1Cc2cc(N3CCOCC3)ccc2-n2nncc2C1	8.9	nt	nt	nt	nt	nt	nt
CCN(CC)c1ccc(N=Cc2c(O)n(-c3ccc(Cl)cc3)c(=O)[nH]c2=O)cc1	16.9	2.9	-5.3	-5.2	17.0	nt	nt
CCCCn1nnnc1C(CC)N1CCC2(CC1)C(=O)NCN2c1ccccc1 (configuration not stated)	0.5	nt	nt	nt	nt	nt	nt
CCN(CC)P(=S)(c1c(C)nc2ccccn12)c1c(C)nc2ccccn12	3.0	31.7*	3.2	-14.2	39.0	-14.9	-0.4
O=C1CCCN1c1ccc(S(=O)(=O)O)cc1 (tested in a mixture with another compound)	2.4	80.4*	-0.4	-12.5	5.3	79.1*	-3.5
CCN(CC)c1ccc(N=Cc2c(O)n(-c3ccc(OC)cc3)c(=O)[nH]c2=O)cc1	-1.3	42.5*	nt	11.6	26.5	-35.5	1.4
CN(C)C1C(=O)C(C(N)=O)=C(O)C2(O)C(=O)C3=C(O)c4c(O)cccc4C(C)(O)C3CC12 (configuration not stated)	5.8	36.1*	-12.3	-0.5	-0.7	-49.0	-5.0
C[C@H](CO)N1C[C@H](C)[C@H](CN(C)C(=O)Oc2ccccc2)OCc2cnnn2CCCC1=O	0.8	nt	nt	nt	14.9	nt	nt
CCN(CC)C(=O)c1ccc(NC(=O)c2ccc(N3CCCC3=O)cc2)cc1	5.3	nt	3.4	nt	-5.4	nt	nt
O=C1NCN(c2ccccc2)C12CCN(C(c1nnnn1-c1ccc3c(c1)OCCO3)C1CC1)CC2 (configuration not stated)	11.2	nt	nt	nt	nt	nt	nt
CCN1CCN(Cc2cc3c(cc2[N+](=O)[O-])OCO3)CC1	20.6	47.6*	-20.6	24.7	-3.1	5.4	-1.9
N#Cc1c(/N=C/c2ccc(O)cc2O)sc2c1C1CCN2CC1	4.5	39.5*	3.7	1.7	3.7	12.3	6.9
C=CCn1c(O)c(C=Nc2ccc(N(CC)CC)cc2)c(=O)[nH]c1=O	0.0	50.1*	22.1	-13.6	-0.5	-28.6	1.1
O=c1ccc2cc(O[C@@H]3O[C@@H](CO)[C@H](O)[C@@H](O)[C@@H]3O)c(O)cc2o1	-1.6	32.2*	?	-2.4	6.5	-9.8	6.9
O=[N+]([O-])c1cc2c(cc1CNCCc1ccc3c(c1)OCO3)OCO2	4.0	8.8	-2.0	12.1	14.9	nt	nt
C=CCn1c(O)c(C(CC)=Nc2ccc(N(C)C)cc2)c(=O)[nH]c1=O	-4.7	52.1*	8.5	14.6	11.7	-28.2	0.3
CN(C)[C@@H]1C(=O)C(C(N)=O)=C(O)[C@@]2(O)C(=O)C3=C(O)c4c(O)cccc4[C@@](C)(O)[C@H]3C[C@@H]12	nt	nt	-20.5	nt	nt	nt	nt
Cc1ccccc1-n1c(O)c(C=Nc2ccc(N(C)C)cc2)c(=O)[nH]c1=O	-2.6	45.9*	92.5*	25.8	22.9	-56.1	6.0
O=c1[nH]c(=O)n(-c2ccccc2F)c(O)c1/C=C1\C=Nc2ccccc21	6.5	42.5*	95.9*	6.5	38.4	40.8*	-1.5
Cc1cccc(N=Cc2c(O)n(-c3ccccc3C)c(=O)[nH]c2=O)c1	6.9	2.7	-3.2	20.1	-7.0	nt	nt
